From the supplement of paper PMC11732987, “Enantioselective OTUD7B fragment discovery through chemoproteomics screening and high-throughput optimisation” (Communications Chemistry, 2025)

What was measured:
Experiment in all cases: log2 ratio of Biotin-Ahx-Ub-VS probe labelling (fragment/DMSO); higher = less target engagement (more negative = stronger competition), active = hit call of the paper (q ≤ 0.05, log2 ratio ≤ -1)
Conditions in all cases: compound concentration: 200 uM; treatment time: 3 h
USP19 = target: T1, USP19 (UniProt O94966)
T1 sequence (whole entry): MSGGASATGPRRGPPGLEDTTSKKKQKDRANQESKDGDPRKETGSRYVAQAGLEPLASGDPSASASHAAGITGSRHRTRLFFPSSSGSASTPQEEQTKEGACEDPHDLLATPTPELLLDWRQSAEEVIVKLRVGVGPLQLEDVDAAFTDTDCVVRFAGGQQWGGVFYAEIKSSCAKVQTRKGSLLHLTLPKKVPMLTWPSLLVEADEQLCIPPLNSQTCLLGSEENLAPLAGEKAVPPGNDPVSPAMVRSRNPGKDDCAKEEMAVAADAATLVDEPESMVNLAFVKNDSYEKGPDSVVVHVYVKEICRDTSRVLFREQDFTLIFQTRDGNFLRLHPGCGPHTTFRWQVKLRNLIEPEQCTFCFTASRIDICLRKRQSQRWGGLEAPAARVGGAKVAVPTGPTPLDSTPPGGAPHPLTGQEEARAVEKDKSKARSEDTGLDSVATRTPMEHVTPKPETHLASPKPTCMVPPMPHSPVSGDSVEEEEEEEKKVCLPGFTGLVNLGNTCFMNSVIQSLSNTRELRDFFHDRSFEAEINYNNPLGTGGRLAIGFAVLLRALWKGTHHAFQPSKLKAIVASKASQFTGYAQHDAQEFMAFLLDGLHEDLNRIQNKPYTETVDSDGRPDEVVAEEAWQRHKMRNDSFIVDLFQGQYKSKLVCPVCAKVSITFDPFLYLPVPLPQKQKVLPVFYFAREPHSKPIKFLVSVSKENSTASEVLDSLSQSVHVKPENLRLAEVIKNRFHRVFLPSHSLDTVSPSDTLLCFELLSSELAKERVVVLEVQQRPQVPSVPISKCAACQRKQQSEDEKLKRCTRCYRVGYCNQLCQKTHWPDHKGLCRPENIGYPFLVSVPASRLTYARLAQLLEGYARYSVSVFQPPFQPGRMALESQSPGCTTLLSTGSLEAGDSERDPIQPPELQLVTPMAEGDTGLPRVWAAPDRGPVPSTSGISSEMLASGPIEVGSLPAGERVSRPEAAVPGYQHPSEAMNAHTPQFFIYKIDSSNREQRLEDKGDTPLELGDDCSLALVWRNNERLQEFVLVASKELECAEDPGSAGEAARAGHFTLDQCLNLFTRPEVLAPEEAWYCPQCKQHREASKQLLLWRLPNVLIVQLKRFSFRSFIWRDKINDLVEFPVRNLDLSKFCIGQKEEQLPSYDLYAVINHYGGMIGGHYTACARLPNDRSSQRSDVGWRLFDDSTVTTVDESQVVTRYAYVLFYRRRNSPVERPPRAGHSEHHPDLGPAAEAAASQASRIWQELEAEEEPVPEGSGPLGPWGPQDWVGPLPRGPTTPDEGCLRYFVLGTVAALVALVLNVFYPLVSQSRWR
In short: (§1)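 HEK293T lysate, 495 µg per sample in Tris/CHAPS/IGEPAL buffer with protease inhibitors, was treated in triplicate with fragment at 200 µM or vehicle for 3 h and then with Biotin-Ahx-Ub-VS at 0.5 µM final for 1 h. Labelled DUBs were NeutrAvidin-enriched, digested with LysC and trypsin, and run by diaPASEF LC-MS/MS. Spectronaut label-free quantities were global-median-normalised, and values are average log2 fragment/vehicle ratios by unpaired t-test on proteins with ≥2 unique peptides.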

USP22 = target: T2, USP22 (UniProt Q9UPT9)
T2 sequence (whole entry): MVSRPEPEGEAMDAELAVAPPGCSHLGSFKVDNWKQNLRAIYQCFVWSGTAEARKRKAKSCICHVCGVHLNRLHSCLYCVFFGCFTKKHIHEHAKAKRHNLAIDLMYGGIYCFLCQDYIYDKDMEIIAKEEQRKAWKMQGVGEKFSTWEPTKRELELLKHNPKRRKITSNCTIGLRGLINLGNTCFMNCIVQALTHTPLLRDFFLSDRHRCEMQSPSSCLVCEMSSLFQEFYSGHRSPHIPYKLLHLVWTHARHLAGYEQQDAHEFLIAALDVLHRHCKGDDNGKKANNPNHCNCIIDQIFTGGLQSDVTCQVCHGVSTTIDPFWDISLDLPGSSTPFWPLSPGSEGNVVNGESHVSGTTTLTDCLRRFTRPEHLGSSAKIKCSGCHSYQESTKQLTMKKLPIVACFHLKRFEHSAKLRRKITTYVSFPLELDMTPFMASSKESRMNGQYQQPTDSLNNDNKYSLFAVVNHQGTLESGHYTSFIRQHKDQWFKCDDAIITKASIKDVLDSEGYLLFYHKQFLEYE
In short: as §1

USP24 = USP24 (UniProt Q9UPU5)
In short: as §1

USP25 = target: T3, USP25 (UniProt Q9UHP3)
T3 sequence (whole entry): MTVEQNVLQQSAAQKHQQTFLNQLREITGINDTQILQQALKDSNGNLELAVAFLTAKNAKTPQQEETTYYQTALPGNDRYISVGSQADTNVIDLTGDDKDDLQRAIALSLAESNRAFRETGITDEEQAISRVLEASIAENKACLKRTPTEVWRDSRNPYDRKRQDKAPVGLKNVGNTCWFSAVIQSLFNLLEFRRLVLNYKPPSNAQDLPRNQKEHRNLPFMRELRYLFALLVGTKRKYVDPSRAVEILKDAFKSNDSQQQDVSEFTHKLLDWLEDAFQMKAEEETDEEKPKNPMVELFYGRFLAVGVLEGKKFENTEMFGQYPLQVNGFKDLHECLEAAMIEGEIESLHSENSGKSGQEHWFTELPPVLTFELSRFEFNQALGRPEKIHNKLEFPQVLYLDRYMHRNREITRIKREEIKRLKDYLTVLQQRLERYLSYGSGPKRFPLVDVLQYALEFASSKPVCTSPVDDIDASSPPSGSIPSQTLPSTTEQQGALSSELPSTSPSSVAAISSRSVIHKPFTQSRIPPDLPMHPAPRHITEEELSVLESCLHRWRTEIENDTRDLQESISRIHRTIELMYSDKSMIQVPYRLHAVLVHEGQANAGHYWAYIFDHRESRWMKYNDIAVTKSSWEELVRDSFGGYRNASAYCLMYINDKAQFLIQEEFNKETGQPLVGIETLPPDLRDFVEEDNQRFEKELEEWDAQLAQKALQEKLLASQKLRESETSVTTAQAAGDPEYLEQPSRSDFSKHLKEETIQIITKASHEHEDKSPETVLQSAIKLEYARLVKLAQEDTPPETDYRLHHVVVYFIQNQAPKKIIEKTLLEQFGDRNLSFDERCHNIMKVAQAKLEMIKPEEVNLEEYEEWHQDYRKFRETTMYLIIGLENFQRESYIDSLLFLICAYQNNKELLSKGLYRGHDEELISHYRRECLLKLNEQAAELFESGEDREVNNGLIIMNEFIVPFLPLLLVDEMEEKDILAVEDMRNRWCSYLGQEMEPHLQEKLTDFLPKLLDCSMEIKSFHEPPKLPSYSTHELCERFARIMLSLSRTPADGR
In short: as §1

USP28 = target: T4, USP28 (UniProt Q96RU2)
T4 sequence (whole entry): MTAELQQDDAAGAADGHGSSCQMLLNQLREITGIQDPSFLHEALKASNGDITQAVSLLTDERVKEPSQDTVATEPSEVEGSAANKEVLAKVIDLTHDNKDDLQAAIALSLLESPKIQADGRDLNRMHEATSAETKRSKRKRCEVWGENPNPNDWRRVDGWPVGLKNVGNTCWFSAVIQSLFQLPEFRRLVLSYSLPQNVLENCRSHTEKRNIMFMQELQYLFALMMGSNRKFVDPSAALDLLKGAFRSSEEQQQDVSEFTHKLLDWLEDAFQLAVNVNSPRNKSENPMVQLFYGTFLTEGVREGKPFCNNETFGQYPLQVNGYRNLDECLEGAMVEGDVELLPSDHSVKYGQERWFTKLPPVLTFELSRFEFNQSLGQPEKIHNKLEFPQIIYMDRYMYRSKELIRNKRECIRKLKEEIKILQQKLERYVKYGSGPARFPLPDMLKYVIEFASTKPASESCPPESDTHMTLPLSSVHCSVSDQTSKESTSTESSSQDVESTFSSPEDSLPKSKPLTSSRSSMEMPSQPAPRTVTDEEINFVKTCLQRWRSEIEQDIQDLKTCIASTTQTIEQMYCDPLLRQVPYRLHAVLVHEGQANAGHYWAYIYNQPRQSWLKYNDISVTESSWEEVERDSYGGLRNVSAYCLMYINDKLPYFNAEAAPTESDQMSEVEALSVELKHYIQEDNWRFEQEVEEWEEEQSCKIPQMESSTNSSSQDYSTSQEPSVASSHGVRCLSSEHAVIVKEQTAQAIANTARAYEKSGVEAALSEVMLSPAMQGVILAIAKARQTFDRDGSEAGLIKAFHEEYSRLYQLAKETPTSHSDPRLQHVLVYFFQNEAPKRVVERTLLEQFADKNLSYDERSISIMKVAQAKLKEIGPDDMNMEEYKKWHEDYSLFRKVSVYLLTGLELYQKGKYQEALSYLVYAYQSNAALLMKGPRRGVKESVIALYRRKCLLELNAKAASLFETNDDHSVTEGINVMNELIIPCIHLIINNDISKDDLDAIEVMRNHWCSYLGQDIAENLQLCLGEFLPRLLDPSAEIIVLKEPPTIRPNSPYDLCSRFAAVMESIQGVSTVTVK
In short: as §1

Measured: log2 ratio of Biotin-Ahx-Ub-VS probe labelling

Chain of USP24 (Q9UPU5 whole entry): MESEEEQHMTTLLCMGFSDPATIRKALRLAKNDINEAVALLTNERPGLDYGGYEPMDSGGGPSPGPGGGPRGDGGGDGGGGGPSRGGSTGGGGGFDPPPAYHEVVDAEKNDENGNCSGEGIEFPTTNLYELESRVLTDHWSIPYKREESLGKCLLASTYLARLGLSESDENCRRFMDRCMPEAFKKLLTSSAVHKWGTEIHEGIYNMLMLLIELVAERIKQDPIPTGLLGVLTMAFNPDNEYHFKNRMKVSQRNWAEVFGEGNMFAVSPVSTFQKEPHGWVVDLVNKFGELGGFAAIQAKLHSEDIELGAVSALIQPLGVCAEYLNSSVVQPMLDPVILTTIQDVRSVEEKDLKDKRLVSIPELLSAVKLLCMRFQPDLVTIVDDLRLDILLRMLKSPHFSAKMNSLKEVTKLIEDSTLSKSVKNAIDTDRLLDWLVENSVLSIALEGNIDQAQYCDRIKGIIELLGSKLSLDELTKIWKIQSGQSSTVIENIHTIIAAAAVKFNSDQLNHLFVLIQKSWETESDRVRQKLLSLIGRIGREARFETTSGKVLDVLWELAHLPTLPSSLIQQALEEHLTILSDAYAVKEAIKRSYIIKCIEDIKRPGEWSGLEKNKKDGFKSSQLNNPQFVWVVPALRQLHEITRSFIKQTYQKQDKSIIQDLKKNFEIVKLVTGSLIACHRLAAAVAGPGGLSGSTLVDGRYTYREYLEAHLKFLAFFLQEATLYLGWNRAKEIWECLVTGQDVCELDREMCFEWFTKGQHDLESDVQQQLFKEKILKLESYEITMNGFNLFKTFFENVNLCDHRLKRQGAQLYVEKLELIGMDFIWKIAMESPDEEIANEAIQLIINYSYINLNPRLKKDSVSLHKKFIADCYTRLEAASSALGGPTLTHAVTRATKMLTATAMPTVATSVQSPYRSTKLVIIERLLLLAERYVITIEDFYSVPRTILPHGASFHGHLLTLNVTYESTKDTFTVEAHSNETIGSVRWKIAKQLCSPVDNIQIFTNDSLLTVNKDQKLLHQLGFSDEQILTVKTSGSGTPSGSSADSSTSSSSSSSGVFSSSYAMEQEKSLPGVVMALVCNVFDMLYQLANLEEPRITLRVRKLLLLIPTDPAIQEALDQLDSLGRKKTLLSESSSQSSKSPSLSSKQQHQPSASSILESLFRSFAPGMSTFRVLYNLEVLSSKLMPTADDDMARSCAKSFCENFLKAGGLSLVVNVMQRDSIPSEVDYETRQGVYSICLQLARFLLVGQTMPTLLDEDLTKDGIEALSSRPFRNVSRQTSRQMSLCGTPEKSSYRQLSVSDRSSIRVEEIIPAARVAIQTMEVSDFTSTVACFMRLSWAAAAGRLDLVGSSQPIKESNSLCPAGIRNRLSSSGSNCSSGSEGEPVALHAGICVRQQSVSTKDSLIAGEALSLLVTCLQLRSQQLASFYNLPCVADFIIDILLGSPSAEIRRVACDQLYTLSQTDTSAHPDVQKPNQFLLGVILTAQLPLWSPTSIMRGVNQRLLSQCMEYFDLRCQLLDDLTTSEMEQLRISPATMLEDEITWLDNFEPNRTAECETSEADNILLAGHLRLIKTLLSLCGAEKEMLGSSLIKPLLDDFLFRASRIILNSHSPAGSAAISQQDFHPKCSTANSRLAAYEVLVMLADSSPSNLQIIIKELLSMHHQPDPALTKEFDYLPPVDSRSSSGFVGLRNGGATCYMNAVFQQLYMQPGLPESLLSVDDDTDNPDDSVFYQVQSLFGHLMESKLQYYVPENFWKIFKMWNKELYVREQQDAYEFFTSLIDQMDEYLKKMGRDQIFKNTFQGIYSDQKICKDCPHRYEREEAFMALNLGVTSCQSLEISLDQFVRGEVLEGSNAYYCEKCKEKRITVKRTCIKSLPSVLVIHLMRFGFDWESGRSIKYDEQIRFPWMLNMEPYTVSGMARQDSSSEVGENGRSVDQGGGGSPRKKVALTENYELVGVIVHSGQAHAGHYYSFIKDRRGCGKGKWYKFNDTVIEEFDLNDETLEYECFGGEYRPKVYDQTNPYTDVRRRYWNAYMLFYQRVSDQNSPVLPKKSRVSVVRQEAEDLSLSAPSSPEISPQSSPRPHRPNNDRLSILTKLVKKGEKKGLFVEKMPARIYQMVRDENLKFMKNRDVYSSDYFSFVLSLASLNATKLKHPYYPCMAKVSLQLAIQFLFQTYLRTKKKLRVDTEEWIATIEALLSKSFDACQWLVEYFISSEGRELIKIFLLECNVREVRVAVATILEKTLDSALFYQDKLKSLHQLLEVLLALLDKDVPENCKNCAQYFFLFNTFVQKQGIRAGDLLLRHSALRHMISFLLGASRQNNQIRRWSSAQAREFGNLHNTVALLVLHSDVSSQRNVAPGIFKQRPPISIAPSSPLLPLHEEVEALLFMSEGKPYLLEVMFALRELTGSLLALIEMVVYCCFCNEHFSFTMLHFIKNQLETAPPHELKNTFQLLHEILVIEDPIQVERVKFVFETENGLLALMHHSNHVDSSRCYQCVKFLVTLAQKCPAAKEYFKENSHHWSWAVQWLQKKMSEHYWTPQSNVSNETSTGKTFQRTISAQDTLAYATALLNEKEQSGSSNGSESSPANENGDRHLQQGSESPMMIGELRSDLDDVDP

Cc1nc(CN2CCN(C(=O)CCl)CC2)cs1
inactive: USP19 -0.347 | USP22 -0.169 | USP24 -0.513 | USP25 -0.212 | USP28 -0.543
